Only some compounds are listed: those with a hit (about 9.2% of all), similar ones and a draw of the others.
ELG1 genotoxic: qHTS screen for small molecules that induce genotoxicity in human embryonic kidney (HEK293T) cells expressing luciferase-tagged ELG1; 330,000 compounds, 1.3% hits; Potency, µM (titrated, usually from 46 µM), for inactives: top-dose activity change, positive = activation, hits mostly activators; HEK293T ELG1-luciferase reporter, luminescence, 16 h; also: % of control where 0% means no effect; nearly all actives have a fitted effect of over 60% in size
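After overnight (16 hr) compound treatment at 37 °C, ELG1-luciferase HEK293T cells were lysed with ONE-Glo; luminescence quantified 30 min later at room temperature.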
ELG1 DNA repair: qHTS screen for small molecules that inhibit ELG1-dependent DNA repair in human embryonic kidney (HEK293T) cells expressing luciferase-tagged ELG1 | HEK293T ELG1-luciferase reporter, luminescence, 16 h; DNA damage induced by 5-fluorouridine | 330,000 compounds, 2.3% hits | Potency, µM (series often up to 46.1 µM), for the others: at the highest dose activity change, negative = inhibition, hits mostly inhibitors | AID 504467, 2011; also: % is scaled to controls: 0 for no effect and ±100 for the full control effect; nearly all actives have a fitted effect of over 55% in size
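Luminescence from the luciferase reporter, measured 30 min after ONE-Glo reagent at room temperature, was the read-out. Beforehand, 2,000 cells per well were exposed for 16 hr at 37 °C to 5-fluorouridine together with compound or vehicle.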
FLuc modulator: qHTS profiling assay for firefly luciferase inhibitor/activator using purifed enzyme and Km concentrations of substrates (counterscreen for miR-21 project) | 360,000 compounds, 6.9% hits | Luciferin 4-monooxygenase (Photinus pyralis), P08659 | purified FLuc, Km substrates, luminescence inhibition | Potency, µM (doses to about 57.5 µM), for the others: at the top dose activity change, negative = inhibition, usual class: inhibitors;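 also: plate controls were vehicle for no effect and reference inhibitor for full effect; nearly all actives have a fitted effect of over 55% in size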
Target sequence (P08659 whole entry, looked up): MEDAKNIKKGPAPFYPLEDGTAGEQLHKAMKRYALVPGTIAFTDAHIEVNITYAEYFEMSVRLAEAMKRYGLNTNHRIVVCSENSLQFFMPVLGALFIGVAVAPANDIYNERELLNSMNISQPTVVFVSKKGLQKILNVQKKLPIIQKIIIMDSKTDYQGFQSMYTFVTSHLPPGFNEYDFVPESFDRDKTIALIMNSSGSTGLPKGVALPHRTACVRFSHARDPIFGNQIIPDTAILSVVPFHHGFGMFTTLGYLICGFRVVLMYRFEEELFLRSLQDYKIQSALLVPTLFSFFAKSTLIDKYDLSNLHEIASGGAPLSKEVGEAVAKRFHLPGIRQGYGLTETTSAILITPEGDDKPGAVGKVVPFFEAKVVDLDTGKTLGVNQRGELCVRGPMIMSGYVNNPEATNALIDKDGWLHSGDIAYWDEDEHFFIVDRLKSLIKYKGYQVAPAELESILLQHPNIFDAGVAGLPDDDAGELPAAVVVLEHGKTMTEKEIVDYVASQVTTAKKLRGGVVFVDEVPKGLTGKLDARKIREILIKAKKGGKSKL
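Purified P. pyralis luciferase (10nM final) with 10uM D-luciferin and 10uM ATP (Km levels) in 50mM Tris acetate pH 7.5, 10mM Mg acetate, 0.01% Tween-20, 0.05% BSA; qHTS 6-point titration, ~60 µM downward; luminescence read.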
Rab9 promoter act: qHTS Assay for Rab9 Promoter Activators. Huh7 Rab9 promoter-luciferase reporter, luminescence, 24 h. Potency, µM (highest dose often 9.22 µM), for the others: top-dose activation, negative = inhibition, actives largely listed as activators. 320,000 compounds, 2.8% hits. AID 485297, 2010; also: % of control where 0% means no effect; nearly all actives have a fitted effect of over 60% in size
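Cells were plated at 1500 per well in reduced-serum medium with 10% FBS and left 2 h. Compound in DMSO was then added for 24 h at 37 °C. Reporter signal was read by luminescence after 10 min with luciferase detection reagent.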
SMN2 splice up: qHTS Assay for Enhancers of SMN2 Splice Variant Expression; 210,000 compounds, 2.8% hits; Potency, µM (top dose mostly 46.1 µM), without a hit: at the highest dose activity change, positive = activation, most hits filed as activators; HEK293 SMN2-luciferase splicing reporter, luminescence, 30-36 h; also: % of control where 0% means no effect; nearly all actives have a fitted effect of over 55% in size
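qHTS luciferase splicing reporter: luminescence rises when SMN2 exon 7 is included in transfected HEK293 cells. Compound exposure lasted 30-36 h at 37C, with 4.5 mM final sodium butyrate as control, followed by a ONE-Glo read.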
NPC1 promoter act: qHTS Assay for NPC1 Promoter Activators; Huh7 NPC1 promoter luciferase reporter, 24 h; Potency, µM (series often up to 9.22 µM), for the others: top-dose activation, most hits filed as activators; 320,000 compounds, 2.4% hits; AID 485313, 2010; also: % of control where 0% means no effect; nearly all actives have a fitted effect of over 60% in size
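Stable NPC1-promoter luciferase Huh7 line; cpd (DMSO) 24 h, 37 °C, 5% CO2; Amplite luciferase reagent 10 min RT; luminescence readout. qHTS format.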
ELG1 FLuc counter: qHTS screen for small molecules that inhibit ELG1-dependent DNA repair: Hit Confirmation in Cell-Based Luciferin Assay. 350 compounds, 3% hits. cell-free firefly luciferase luminescence counter-screen, ViewLux. Potency, µM (titrated, usually from 46.1 µM), without a hit: at the highest dose activity change, negative = inhibition, hits mostly inhibitors. shares compounds with ELG1 DNA repair. AID 624247, 2012; also: % is scaled to controls: 0 for no effect and ±100 for the full control effect
ELG1-Luc inh: HTS assay for small molecules that inhibit ELG1-dependent DNA repair in human embryonic kidney (HEK293T) cells expressing luciferase-tagged ELG1: Hit Confirmation. shares compounds with ELG1 DNA repair. HEK293T ELG1-luciferase levels, luminescence; cells co-treated with 5-fluorouridine. Potency, µM (doses to about 46.1 µM), for the others: at the top dose activity change, negative = inhibition, most hits filed as inhibitors. 670 compounds, 68% hits. AID 624248, 2012; also: % is scaled to controls: 0 for no effect and ±100 for the full control effect; nearly all actives have a fitted effect of over 55% in size
ELG1 MMS Luc: MMS-stimulated human ELG1 repair inhibition, confirmed; shares compounds with ELG1 DNA repair; HEK293T luciferase-tagged ELG1 level, MMS stimulated; Potency, µM (highest dose often 46.1 µM), without a hit: at the highest dose activity change, negative = inhibition, hits mostly inhibitors; 670 compounds, 53% hits; AID 624249; also: % is scaled to controls: 0 for no effect and ±100 for the full control effect; nearly all actives have a fitted effect of over 60% in size
ELG1 5-FU: qHTS screen for small molecules that inhibit ELG1-dependent DNA repair: Hit Confirmation with 5FU Viability; shares compounds with ELG1 DNA repair; cell viability with 5-FU, ELG1-dependent repair; Potency, µM (doses to about 46.1 µM), for inactives: at the highest dose activity change, negative = viability loss, most hits filed as cytotoxic; 670 tested, under 10 active; AID 624250, 2012;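 also: ELG1-luc HEK293T cells cotreated with 5-fluorouridine at 10 µM final; viability measured 16 h after compound addition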
ELG1 MMS viab: qHTS screen for small molecules that inhibit ELG1-dependent DNA repair: Hit Confirmation with MMS Viability; shares compounds with ELG1 DNA repair; Cell viability with MMS, ELG1-dependent DNA repair; Potency, µM (doses to about 46.1 µM), inactives show top-dose activity change, negative = viability loss, most hits filed as cytotoxic; 670 compounds, 33% hits; AID 624251, 2012;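 also: ELG1-luc HEK293T cells co-treated with 10 µM MMS; viability read 16 h after compound addition; % is scaled to controls: 0 for no effect and ±100 for the full control effect; nearly all actives have a fitted effect of over 60% in size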
Cell viab unstim: qHTS screen for small molecules that inhibit ELG1-dependent DNA repair: Hit Confirmation with Unstimulated Viability Assay; shares compounds with ELG1 DNA repair; cell viability counter-screen, unstimulated, luminescence; Potency, µM (series often up to 45.9 µM), without a hit: at the top dose activity change, negative = loss of viability, usual class: cytotoxic; 900 compounds, 8% hits; AID 624252, 2012;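 also: compound exposure lasted 16 hours before reading; % is scaled to controls: 0 for no effect and ±100 for the full control effect; nearly all actives have a fitted effect of over 55% in size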
FLuc enzyme: qHTS screen for small molecules that inhibit ELG1-dependent DNA repair: Hit Confirmation in Biochemical Luciferin Assay; shares compounds with ELG1 DNA repair; purified firefly luciferase, luminescence counter-screen; Potency, µM (doses to about 57.5 µM), without a hit: top-dose activity, negative = inhibition, actives largely listed as inhibitors; 350 compounds, 10% hits; AID 624253, 2012; also: % is scaled to controls: 0 for no effect and ±100 for the full control effect
* hit, by the source's call; ? = inconclusive; nt = no result given; [ ] = remark or other dose. Calls follow the shape of the dose curve; as a rule, active = well fitted curve in the direction sought with a large enough effect; inconclusive = small, poorly fitted or top-dose-only effect, or another doubt; inactive = no such curve, though single readings can be large; an effect the other way counts as inactive or inconclusive. Potency is read from the fitted curve at half-maximal effect.

SMILES | ELG1 genotoxic | ELG1 DNA repair | FLuc modulator | Rab9 promoter act | SMN2 splice up | NPC1 promoter act | ELG1 FLuc counter | ELG1-Luc inh | ELG1 MMS Luc | ELG1 5-FU | ELG1 MMS viab | Cell viab unstim | FLuc enzyme
CC1(C)Cc2c(c(N3CCOCC3)nc3sc(C(=O)N4CCCCC4)c(N)c23)CO1 | 3.5% | 0.206µM* | -2.7% | 0.2% | 5.2% | 0.3% | 20.1% | 0.445µM* | 0.9% | ? | -3.7% | -1.8% | -12.2%
CCN1CCN(CCC(=O)Nc2cccc(C)c2)CC1 | 2.5% | 2.1% | 1.3% | -1.6% | nt | -6.2% | nt | nt | nt | nt | nt | nt | nt
O=C1CC(=Nc2ccccc2)NN1c1ccccc1 | -6.1% | -1.1% | 16.9µM* | 1.4% | -2.2% | -0.6% | nt | nt | nt | nt | nt | nt | nt
Cc1ccc(-c2nnc(SCC(=O)Nc3ccccc3F)o2)cc1 | 0.164µM* | ? | ? | ? | -64.9% | ? | 8.89µM* | nt | nt | nt | nt | ? | 18.4µM*
CCCCn1c(N)c(-c2nc3ccccc3o2)c2c([N+](=O)[O-])nn(C)c(=O)c21 | -0.6% | ? | 5.6% | -4.5% | 0.0% | -3.0% | nt | ? | 8.6% | ? | 11.6% | -0.2% | nt
CC(C)(C)NC(=O)C(c1ccncc1)N(Cc1ccc(F)cc1)C(=O)c1ccc(-c2ccccc2)[nH]1 (configuration not stated) | nt | ? | 0.5% | -14.3% | -60.4% | 2.2% | nt | nt | nt | nt | nt | nt | nt
Clc1ccc(-c2cnnc(-c3ccccn3)n2)cc1 | 20.6µM* | ? | nt | nt | nt | nt | nt | nt | nt | nt | nt | -0.6% | nt
COc1ccccc1C(=O)COC(=O)c1ccccc1OCC(=O)Nc1ccc(SC(F)F)cc1 | -1.8% | 4.61µM* | -9.1% | 0.9% | -30.4% | 22.0% | nt | 7.05µM* | ? | ? | 1.2% | -20.0% | nt
O=C(OCC(=O)N1CCCCC1)c1cccs1 | ? | ? | nt | nt | nt | nt | nt | nt | nt | nt | nt | -7.1% | nt
Cc1nn(-c2ccccc2)c(C)c1C(=O)OCC(=O)c1c(N)n(CC(C)C)c(=O)n(C)c1=O | -20.1% | 3.26µM* | 0.5% | -25.4% | -64.6% | -10.8% | nt | 3.97µM* | 0.791µM* | ? | 1.25µM* | ? | nt
CCCCCn1c(N)c(-c2nc3ccccc3s2)c2c([N+](=O)[O-])nn(C)c(=O)c21 | -0.2% | 0.731µM* | -15.5% | -6.9% | nt | -6.5% | ? | 5µM* | 28.1µM* | ? | ? | -4.4% | -9.3%
O=C(Nc1ccc(F)c(F)c1)c1ccc(-n2cncn2)c([N+](=O)[O-])c1 | -5.8% | ? | 2.9% | -3.5% | nt | -0.8% | nt | nt | nt | nt | nt | nt | nt
Cc1cc(-n2c(C)cc(C(=O)CSc3nncn3C(C)C)c2C)no1 | -1.0% | 1.8% | -2.4% | -4.4% | nt | -2.3% | nt | nt | nt | nt | nt | nt | nt
NC(=O)c1ccsc1NC(=O)c1nc(-c2ccccc2)n(-c2ccccc2)n1 | -5.6% | 18.4µM* | -10.8% | -1.0% | -18.0% | -4.6% | nt | nt | nt | nt | nt | nt | nt
Cc1cc(/C=N/Nc2nc(N)ncc2[N+](=O)[O-])c(C)n1-c1ccccc1F | ? | ? | 0.0478µM* | -16.6% | nt | ? | nt | nt | nt | nt | nt | nt | nt
COC(=O)C1=C(C(=O)OC)[C@@H]2N(C)c3ccc(OC)cc3[C@@]23C[C@@H](C(=O)OC)N(S(=O)(=O)c2ccc(C(F)(F)F)cc2)C3=N1 | nt | nt | nt | nt | 3.9%[9.22 µM] | nt | nt | nt | nt | nt | nt | nt | nt
CN(C)c1ccc(N=Nc2ccc(/C=C/c3ccnc4ccccc34)cc2)cc1 | nt | nt | nt | nt | nt | nt | nt | nt | nt | nt | nt | ? | nt
COc1cc(C(=O)Nc2nnc(S(=O)(=O)N3CCCCCC3)s2)cc(OC)c1OC | 10.7% | 15.9% | 3.0% | -2.0% | nt | -3.3% | nt | nt | nt | nt | nt | nt | nt
CCOC(=O)c1nnc2c(-c3ccc(Cl)cc3)c(C)nn2c1N | nt | nt | -0.3% | nt | 0.2% | nt | nt | nt | nt | nt | nt | nt | nt

Screens (PubChem)
